Assay results taken from PubChem BioAssay (NCATS).
Where “and” joins values, the source holds several entries; their conditions need not be identical. Equal values may be shown once. Inconclusive results are not listed. Values without a mark were called inactive. Calls of active or inactive are those of the source. Calls follow the shape of the dose curve; as a rule, active = well fitted curve in the direction sought with a large enough effect; inconclusive = small, poorly fitted or top-dose-only effect, or another doubt; inactive = no such curve, though single readings can be large; an effect the other way counts as inactive or inconclusive.

What was measured:
[1] = biological target: Cellular tumor antigen p53 (Homo sapiens) (UniProt P04637); assay: Primary qHTS for small molecule compounds that upregulate eGFP-tagged delta133p53alpha (in N-terminal) cells. (AID 2060322); details: NCI-H358 eGFP-delta133p53alpha fluorescence, 24 h; activation: hits give high values; also: nearly all actives have a fitted effect of over 75% in size; also: potency is read from the fitted curve at half-maximal effect;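 as to activation: cells pre-induced with doxycycline then dosed without doxycycline; series mostly up to about 56 µM; 0% = DMSO vehicle and 100% = reference activator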
In short: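 NCI-H358 cells pre-induced 24 h with 10 ng/ml doxycycline for eGFP-delta133p53alpha, plated dox-free and exposed 24 h at 37C to titrated compounds. Fixed, Hoechst-stained; gated GFP peak intensity by laser scanning cytometry, normalized to DMSO (0%) and 57.5 uM 5-azacytidine (100%).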

[2] = biological target: Aldehyde dehydrogenase, mitochondrial (Homo sapiens) (UniProt P05091); assay: qHTS for Inhibitors of the Aldehyde Dehydrogenase Family (ALDH2) Primary screen (AID 2061308);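 also: plate controls were vehicle for no effect and reference inhibitor for full effect; nearly all actives have a fitted effect of over 55% in size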
[3] = biological target: Retinaldehyde dehydrogenase 3 (Homo sapiens) (UniProt P47895); assay: qHTS for Inhibitors of the Aldehyde Dehydrogenase Family (ALDH1A3) Primary screen (AID 2061315);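 also: plate controls were DMSO vehicle for no effect and reference inhibitor for full effect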
[4] = BET inhibitor-based combinations targeting novel dependencies in MECOM-rearranged (r) AML: SET-2 cell line (AID 2202231); details: SET-2 AML cells viability, CellTiter-Glo luminescence, 48 h; viability: hits give low values, concentration not given here; also: nearly all actives have a fitted effect of over 35% in size; also: potency is read from the fitted curve at half-maximal effect;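 as to viability: plate controls were DMSO treated cells for no effect and wells without cells for full effect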
In short: (§1)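 Each compound was tested at eleven concentrations on cells seeded at 500/well. After two days' incubation, ATP-based luminescence reported viability; responses relative to DMSO and blank wells yielded AUC and cell-line-centred Z-AUC.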

[5] = BET inhibitor-based combinations targeting novel dependencies in MECOM-rearranged (r) AML: OCI-AML3 cell line (AID 2202232); details: Potency: OCI-AML3 viability; also: nearly all actives have a fitted effect of over 35% in size; also: potency is read from the fitted curve at half-maximal effect
In short: as §1

[6] = BET inhibitor-based combinations targeting novel dependencies in MECOM-rearranged (r) AML: MV-4-11 cell line (AID 2202233); also: nearly all actives have a fitted effect of over 45% in size; also: potency is read from the fitted curve at half-maximal effect
In short: (§2)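 First, 500 cells per well were seeded; next, drugs were pinned as 11-point doses; then plates sat 48 hr in the incubator; finally CellTiter-Glo was added and luminescence read, with AUC and Z-AUC computed.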

[7] = BET inhibitor-based combinations targeting novel dependencies in MECOM-rearranged (r) AML: HNT-34 cell line (AID 2202234); also: nearly all actives have a fitted effect of over 35% in size; also: potency is read from the fitted curve at half-maximal effect
In short: as §2

[8] = BET inhibitor-based combinations targeting novel dependencies in MECOM-rearranged (r) AML: UCSD-AML1 cell line (AID 2202235); also: nearly all actives have a fitted effect of over 40% in size; also: potency is read from the fitted curve at half-maximal effect
In short: as §2

[9] = BET inhibitor-based combinations targeting novel dependencies in MECOM-rearranged (r) AML: AML-191 cell line (AID 2202236; also: nearly all actives have a fitted effect of over 35% in size; also: potency is read from the fitted curve at half-maximal effect)
In short: as §1

[10] = BET inhibitor-based combinations targeting novel dependencies in MECOM-rearranged (r) AML: AML-194 cell line (AID 2202237; also: nearly all actives have a fitted effect of over 40% in size; also: potency is read from the fitted curve at half-maximal effect)
In short: as §1

Cellular tumor antigen p53 (Homo sapiens), sequence (P04637 whole entry, looked up): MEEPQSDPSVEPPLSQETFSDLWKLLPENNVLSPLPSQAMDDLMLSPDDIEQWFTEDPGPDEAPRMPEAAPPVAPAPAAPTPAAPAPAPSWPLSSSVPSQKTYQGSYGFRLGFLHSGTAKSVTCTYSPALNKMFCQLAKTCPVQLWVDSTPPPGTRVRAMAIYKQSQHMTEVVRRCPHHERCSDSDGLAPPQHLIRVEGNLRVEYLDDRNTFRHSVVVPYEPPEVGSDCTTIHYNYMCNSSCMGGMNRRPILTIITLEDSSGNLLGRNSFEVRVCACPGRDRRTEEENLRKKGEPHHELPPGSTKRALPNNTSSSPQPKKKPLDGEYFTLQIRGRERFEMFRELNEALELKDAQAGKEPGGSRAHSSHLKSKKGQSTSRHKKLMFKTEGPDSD

| SMILES | Potency [1] | Potency [2] | Potency [3] | Potency [4] | Potency [5] | Potency [6] | Potency [7] | Potency [8] | Potency [9] | Potency [10] | activation [1] | viability [4] [%] |
| --- | --- | --- | --- | --- | --- | --- | --- | --- | --- | --- | --- | --- |
| COc1ccc(CNc2nc(N(CCO)CCO)nc3c2ncn3C(C)C)cc1 | 8.49 µM (active) | inactive | inactive | 8.33 µM (active) | 8.33 µM (active) | 6.61 µM (active) | 7.42 µM (active) | 7.42 µM (active) | 3.32 µM (active) | 5.9 µM (active) | – | – |
| Oc1ccc([C@@H]2Oc3ccc(O)cc3[C@@H]3CCC[C@@H]32)cc1 | – | inactive | inactive | 18.6 µM (active) | 16.6 µM (active) | 13.2 µM (active) | 9.34 µM (active) | 5.9 µM (active) | 5.9 µM (active) | 7.42 µM (active) | 23.4% | – |
| C=CC(=O)Nc1cccc(Nc2nc(Nc3ccc(OCCOC)cc3)ncc2F)c1 | 9.53 µM (active) | inactive | inactive | 16.6 µM (active) | 14.8 µM (active) | 1.48 µM (active) | 1.86 µM (active) | 8.33 µM (active) | 8.33 µM (active) | 9.34 µM (active) | – | – |
| COc1ccc(-c2cc3c(C)nc(N)nc3n(C3CCC(OCCO)CC3)c2=O)cn1 (configuration not stated) | – | inactive | inactive | 1.66 µM (active) | 0.417 µM (active) | 0.296 µM (active) | 0.59 µM (active) | 0.105 µM (active) | – | 0.209 µM (active) | 3.45% | – |
| NC(=O)c1ccccc1Nc1ccnc(Nc2cccc(O)c2)n1 | 30.1 µM (active) | inactive | inactive | 5.9 µM (active) | 18.6 µM (active) | 0.662 µM (active) | – | 1.66 µM (active) | 5.25 µM (active) | – | – | – |
| Cc1cc(O)c(-c2ccc([C@@H](C)CN(C)C)cc2)c2c1[nH]c(=O)c1sccc12 | 0.301 µM (active) | inactive | inactive | 0.148 µM (active) | 0.132 µM (active) | 0.0833 µM (active) | 0.148 µM (active) | – | 0.118 µM (active) | 0.417 µM (active) | – | – |
| C[C@@H]1COCCN1c1cc(=O)n2c(n1)N(Cc1cncc(Cl)c1)[C@H](C(F)(F)F)CC2 | – | inactive | inactive | – | inactive | inactive | inactive | – | – | inactive | -34.6% | 106 |
| CCS(=O)(=O)N1CCN(c2ccc(Nc3ncc(C(N)=O)c(NC4CC4)n3)cc2)CC1 | – | inactive | inactive | 4.17 µM (active) | 13.2 µM (active) | 0.417 µM (active) | – | 0.372 µM (active) | 4.68 µM (active) | 4.68 µM (active) | 25.7% | – |
| Cc1ccccc1-n1c(Cn2nc(-c3cccc(O)c3)c3c(N)ncnc32)nc2cccc(C)c2c1=O | – | inactive | inactive | – | 1.86 µM (active) | 0.296 µM (active) | 14.8 µM (active) | – | 14.8 µM (active) | inactive | 21.6% and 16.7% | 105 |
| Cn1ncc2cc(-c3cnc(N)c(Cl)c3N3CCC4(CCNC4=O)CC3)ccc21 | – | inactive | inactive | – | inactive | 5.25 µM (active) | – | 10.5 µM (active) | 0.296 µM (active) | – | -11.6% | 103 |
| CNC(=O)c1ccccc1Nc1nc(Nc2ccc3c(c2OC)CCC[C@@H](N2CCN(CCO)CC2)C3)ncc1Cl | 9.53 µM (active) | inactive | inactive | 18.6 µM (active) | inactive | inactive | inactive | inactive | – | inactive | – | – |
| CC(C)C[C@H](CO)Nc1nc(S[C@@H](C)c2ccccc2)nc2nc(N)sc12 | – | inactive | inactive | 23.5 µM (active) | 26.3 µM (active) | 26.3 µM (active) | – | inactive | – | – | 5.67% | – |
| COc1cc(C(=O)N2CCC(N3CCN(C)CC3)CC2)ccc1Nc1ncc2c(n1)N(C)c1ccccc1C(=O)N2C | – | inactive | inactive | 6.61 µM (active) | 2.35 µM (active) | 1.48 µM (active) | – | 4.68 µM (active) | 9.34 µM (active) | 16.6 µM (active) | -6.3% and 0.893% | – |
| Cc1c(C(=O)Nc2ccc(N3C[C@@H](C)O[C@@H](C)C3)nc2)cccc1-c1ccc(OC(F)(F)F)cc1 | – | inactive | inactive | – | inactive | 5.25 µM (active) | – | inactive | inactive | – | 18.3% and -6.33% | 98.5 |
| Nc1ccn([C@@H]2O[C@H](CO)[C@@H](O)C2(F)F)c(=O)n1 | – | inactive | inactive | 0.0235 µM (active) | 0.0105 µM (active) | 0.0059 µM (active) | 0.0372 µM (active) | – | 0.0132 µM (active) | 0.0209 µM (active) | -26.8% and -6.68% | – |
